Granule exo inh = lytic granule exocytosis inhibition; TALL-104 LAMP-1 surface exposure, flow cytometry; cells stimulated with thapsigargin and PMA; inhibition, % at 10 µM; hit rate 0.66% among 360,000; AID 651702;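 active means inhibition above about 55%, limit read from the data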
NTR1 ag = agonists of human neurotensin receptor NTR1; P30989; NTR1-U2OS beta-arrestin-GFP spot imaging, agonist mode; activation, % at 20 µM; hit rate 0.17% among 330,000;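 active means activation at or above 40% of the spot to cytoplasm intensity ratio, with at least 20 cells analyzed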;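 further: 0% = DMSO without peptide and 100% = 100 nM NTR1 peptide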
m5-HT2A agonist = mouse HTR2A agonism via beta-arrestin recruitment; hit rate 0.66% among 360,000; activation, % at 7.6 µM; P35363; CHO-K1 mHTR2A beta-arrestin complementation, luminescence; percent of 30 µM serotonin response;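 active means activation above a run cutoff, the mean activation of all tested compounds plus 3 SD, cut at about 14% in these data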;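 further: 0% = plate median of compound wells and 100% = 30 µM serotonin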
Beta2AR agonist = activates human beta-2 adrenergic receptor causing internalization | P07550 | AID 504454 | hit rate 0.43% among 340,000 | Am2.2-beta2AR cells, FAP receptor internalization, flow cytometry | response, % (no concentration beside the values);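 active means response above a set limit, near 3 SD of response in nonfluorescent compounds, cut at about 42% in these data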
Target sequence (P07550 whole entry, looked up): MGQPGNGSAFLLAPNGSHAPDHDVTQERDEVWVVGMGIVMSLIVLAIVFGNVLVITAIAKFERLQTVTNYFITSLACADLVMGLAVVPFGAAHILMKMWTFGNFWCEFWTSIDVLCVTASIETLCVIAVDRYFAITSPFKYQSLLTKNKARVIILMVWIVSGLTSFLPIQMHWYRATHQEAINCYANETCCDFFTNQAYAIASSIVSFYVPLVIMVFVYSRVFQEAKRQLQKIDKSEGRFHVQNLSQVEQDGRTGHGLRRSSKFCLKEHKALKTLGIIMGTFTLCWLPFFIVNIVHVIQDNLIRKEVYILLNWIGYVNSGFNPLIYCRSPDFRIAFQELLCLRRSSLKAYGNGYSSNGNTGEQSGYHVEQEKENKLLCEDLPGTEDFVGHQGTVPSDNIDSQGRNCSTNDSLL
ABHD5-PLIN5 inh = inhibitors of human ABHD5-perilipin-5 interaction | inhibition, % at 4 µM | hit rate 0.78% among 360,000 | Split G. princeps luciferase complementation, luminescence, 4 h | Q00G26+Q8WTS1 | AID 602281;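 active means inhibition above the mean inhibition across every tested compound plus 3 SD, cut at about 22% in these data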;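 further: 0% = DMSO only wells and the 100% control is not disclosed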
MOR ag counter = OPRM1 agonism in mouse HTR2A counterscreen; hit rate 5.3% among 2,300; U2OS OPRM1 beta-arrestin PathHunter, luminescence; DMSO 0%, DAMGO 9.3 µM 100%; shares compounds with m5-HT2A agonist; AID 624380; activation, % at 9.3 µM;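 active means mean activation above the mean of DMSO-only wells plus 3 SD, cut at about 0.5% in these data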
m5-HT2A ag conf = mouse HTR2A agonism confirmed; shares compounds with m5-HT2A agonist; CHO-K1 PathHunter beta-arrestin recruitment, luminescence; DMSO 0%, 30 µM serotonin 100%; activation, % at 7.6 µM; hit rate 19% among 2,300; AID 624381;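 active means mean activation across triplicates above the hit threshold derived in the original primary screen, cut at about 15% in these data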
* hit, by the source's call; · = no result given. In the library only some 2.3% were active in any assay of this set; here they are far more common.

SMILES	Granule exo inh	NTR1 ag	m5-HT2A agonist	Beta2AR agonist	ABHD5-PLIN5 inh	MOR ag counter	m5-HT2A ag conf
Cc1ccc2c(=O)[nH]c(Cc3ccccc3C(=O)O)nc2c1	-4.3	0.0	14.9*	-6.4	2.5	-0.5	9.7
Cc1ccc([C@@H]2CC=C(C(=O)O)[C@H](c3ccc(C(C)(C)C)cc3)N2S(=O)(=O)c2ccc(C)cc2)cc1	-1.7	8.1	24.1*	8.2	-17.3	-0.3	6.8
COc1cc([N+](=O)[O-])ccc1NC(=O)/C=C\C(=O)O	3.7	0.7	22.5*	-0.6	-1.7	-0.7	-5.3
CCC(C)NC(=O)C1CCN(S(=O)(=O)c2cc([N+](=O)[O-])ccc2Cl)CC1 (configuration not stated)	-2.0	-1.3	24.1*	-0.2	-2.7	0.2	-2.0
O=C(CC1OC(=O)c2ccccc21)Nc1cc(Cl)ccc1N1CCOCC1 (configuration not stated)	4.9	4.0	6.4	6.2	5.4	·	·
COc1cccc(CNC(=O)c2ccccc2NC(=O)C2=C(C)OCCS2)c1	-5.5	-0.1	-2.5	-3.0	5.5	·	·
COc1ccc(OC)c(-c2cc(C(=O)N3CCN(c4ccccc4)CC3)no2)c1	-0.3	6.2	27.4*	9.1	-4.0	-0.5	-5.3
O=C(COC(=O)CC1CCCCC1)Nc1c(Cl)cccc1Cl	3.5	0.5	4.2	-3.4	7.8	·	·
COc1cc(C(=O)N2CCN(C)C(C)C2)ccc1OC1CCN(C(C)=O)CC1 (configuration not stated)	-6.3	0.3	3.1	-1.5	2.5	·	·
COc1cccc2c1cc1c(=O)n(CC(=O)N3CCC(C)CC3)nc(C)n12	-2.5	-0.7	17.0*	-0.9	0.4	-0.1	57.4*
Nn1c(SCc2ccccn2)nncc1=O	-3.4	-1.4	8.9	2.8	5.8	·	·
COc1ccc(CNC(=O)CCCn2nc(C)n3ccnc3c2=O)cc1	-3.4	2.1	25.4*	-7.7	-0.4	-0.7	-3.1
Cc1cc(C)cc(NC(=O)C(C)N2C(=O)c3ccccc3C2=O)c1 (configuration not stated)	-10.1	-0.1	19.7*	-6.0	-0.3	-0.5	-2.0
Oc1ccccc1C=NNC(=S)NC1CC2C=CC1C2 (configuration not stated)	3.5	·	18.7*	·	-1.6	0.4	6.3
NNC(=O)c1csc(-c2ccc(C(F)(F)F)cc2Cl)n1	-4.4	1.2	1.3	-6.1	4.3	·	·
NNC(=S)Nc1c(Br)cc(F)cc1Br	-3.8	-0.4	7.3	8.5	-4.8	·	·
COc1ccc2nc(NC(=O)c3ccoc3C)sc2c1	-5.3	0.3	22.8*	7.8	-8.8	-0.6	-4.6
COC(=O)CSc1nnc(CNC(=O)c2ccc(OC)c(OC)c2)n1C	5.8	0.2	-1.9	11.2	-1.9	·	·
CCc1ccc(/C(C)=N/NS(=O)(=O)c2ccc(OC)cc2)s1	-3.0	0.3	-3.6	-8.1	-2.5	·	·
CCNC(=O)CCS(=O)(=O)c1ccc2ccccc2c1	-0.4	0.2	15.7*	-9.6	-0.7	-0.5	-2.7
Cc1cc(C)n(/N=C/c2ccc(O)cc2)c(=O)c1C#N	1.6	-0.1	20.3*	-2.5	-3.1	-0.6	-3.8
CC(C)(Oc1ccc(Cl)cc1)C(=O)NCc1ccc(S(N)(=O)=O)cc1	0.1	0.3	-1.5	0.5	0.7	·	·
Cn1ncc(Br)c1NC(=O)Nc1ccccc1	-3.5	-0.2	14.4*	-2.4	-10.4	1.0*	7.6
Cc1nn(C)c(NC(=O)c2ccc(Cl)cc2Cl)c1Br	3.9	-1.9	-0.1	10.3	-0.1	·	·
CN1CCc2cc(Cl)c(O)cc2[C@@H](c2ccccc2)C1	-1.2	-1.2	7.5	·	-2.0	·	·
Cn1c(SCc2cccc([N+](=O)[O-])c2)nc2ccccc2c1=O	0.7	4.5	-3.5	0.2	-1.7	·	·
